LmPK inhibitor – blocks Leishmania mexicana pyruvate kinase activity; AID 1721; Q27686; purified LmPK, Kinase-Glo ATP luminescence, 1 h; actives 0.37% (n = 290,000); Potency, µM (series often up to 57.5 µM), for inactives: at the top dose activity change, negative = inhibition, most hits filed as inhibitors; note: potency is the fitted concentration of half-maximal effect; % is set by controls: 0 for no effect and ±100 for the full control effect
Target sequence (Q27686 whole entry, looked up): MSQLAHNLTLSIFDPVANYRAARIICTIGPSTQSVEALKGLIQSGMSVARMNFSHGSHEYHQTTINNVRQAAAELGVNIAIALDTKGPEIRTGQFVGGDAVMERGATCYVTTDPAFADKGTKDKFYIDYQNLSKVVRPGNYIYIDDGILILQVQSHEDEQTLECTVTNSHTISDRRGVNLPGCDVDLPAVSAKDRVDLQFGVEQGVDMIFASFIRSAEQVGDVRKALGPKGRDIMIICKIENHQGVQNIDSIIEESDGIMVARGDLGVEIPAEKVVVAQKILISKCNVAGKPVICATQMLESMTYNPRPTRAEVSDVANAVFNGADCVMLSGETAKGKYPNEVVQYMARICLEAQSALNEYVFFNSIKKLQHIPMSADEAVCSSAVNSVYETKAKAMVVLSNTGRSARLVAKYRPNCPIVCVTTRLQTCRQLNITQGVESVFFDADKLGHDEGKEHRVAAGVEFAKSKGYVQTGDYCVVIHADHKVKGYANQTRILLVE
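In 50 mM imidazole pH 7.2 with 7 mM MgCl2, LmPK (0.1 nM) turned over PEP (0.5 mM) and ADP (0.1 mM) for 1 h at room temperature. Luciferase read-out of ATP.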
Pf growth 96h – inhibits malaria parasite growth, 96 h | P. falciparum luciferase reporter growth, 96 h | Potency, µM (highest dose often 28.7 µM), inactives show at the top dose activity change, negative = inhibition, most hits filed as inhibitors | actives 6.9% (n = 320,000) | AID 504834; note: potency is the fitted concentration of half-maximal effect; % is set by controls: 0 for no effect and ±100 for the full control effect
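Two-generation exposure (96 h) targets delayed-death phenotype. Reporter parasites carrying integrated firefly luciferase, in red cells at 2% hematocrit and 0.05% parasitemia final, kept at 37 C, 5% CO2; luminescence loss indicates inhibition.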
Cycloheximide cs – counter-screen hit for Shiga toxin inhibitors, cycloheximide | cell reporter, cycloheximide protein synthesis inhibition counterscreen | max response, % | actives 12% (n = 300,000) | AID 2314; in the data active = max response mostly above about 13%, no sharp cut-off; inactive = mostly below about 14%; note: read at 38.3 µM for the half of the compounds with a filed dose; 0% is about no effect
Pf growth 48h – inhibits P. falciparum growth in the first generation, 48 h; P. falciparum luciferase growth in erythrocytes, 48 h; Potency, µM (series often up to 28.7 µM), for the others: at the highest dose activity change, negative = inhibition, hits mostly inhibitors; actives 5.9% (n = 310,000); note: potency is the fitted concentration of half-maximal effect; % is set by controls: 0 for no effect and ±100 for the full control effect
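Luciferase-expressing P. falciparum in infected erythrocytes (2% hematocrit, 0.1% parasitemia final) in RPMI 1640/0.5% Albumax were exposed to compound for 48 hours at 37 C, 5% CO2; growth read as luminescence.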
Shiga toxin inh – Shiga toxin inhibition | Vero cells, Shiga toxin protein synthesis inhibition reporter | actives 9.2% (n = 290,000) | inhibition, % at 38.7 µM | AID 2315; in the data active = inhibition mostly above about 28%, no sharp cut-off; inactive = mostly below about 43%; note: 0% is about no effect
Active calls of the source: *; i = inactive; ? = inconclusive; / = no result shown; + = active, no number; [ ] = dose if it differs, or a comment. Shown are actives, neighbours in structure and some others; about 22% of the full set was active somewhere. Unless noted, calls come from the whole dose curve; as a rule, active = well fitted inhibition curve with a large enough effect; inconclusive = small, poorly fitted or top-dose-only effect, or another doubt; inactive = no such curve, though single readings can be large or run the other way.

SMILES	LmPK inhibitor	Pf growth 96h	Cycloheximide cs	Pf growth 48h	Shiga toxin inh
O=C(O)c1ccc(N2C(=O)CC(N3CCN(c4cccc(C(F)(F)F)c4)CC3)C2=O)cc1 (centres undefined)	0%	-5%	-1	14%	14
COc1ccc(-c2csc(NC(=O)C3CCCCN3S(=O)(=O)c3ccccc3)n2)cc1 (centres undefined)	-1%	7.4µM*	-2	?	-22
Cc1nn(C)c(C(=O)N/N=C/c2ccc(-c3ccccc3)cc2)c1Cl	2%	19%	-3	10%	-31
Cc1ccc(C(=O)NNC(=O)c2ccc3ncccc3c2)cc1	2%	0%	-1	11%	-10
N=C1/C(=C/c2ccc(-c3cccc(C(=O)O)c3)o2)C(=O)N=C2SC(CC(=O)N3CCOCC3)=NN12	7%	51%	25*	48%	11
Cc1ccc(-c2nc(CNC(=O)c3ccco3)cs2)cc1	-11%	?	39	33%	85*
CN(O)/C=C/C(=O)c1ccc(Br)cc1	0%	-1%	0	0%	27
Cc1cc(C(=O)NCCc2ccccc2)ccc1[N+](=O)[O-]	10%	81%	55*	188%	54*
COc1cccc(CSc2nnc(-c3ccco3)n2C)c1	3%	15%	40*	?	41
CCN(CC(=O)NCc1ccncc1)S(=O)(=O)c1ccccc1	6%	-9%	-4	4%	-2
CCOC(=O)N1CCN(C(=O)CSc2ccc(-c3ccccc3OC)nn2)CC1	2%	4.7µM*	9	?	-3
Cc1ccc(S(=O)(=O)N2CCN(C(=O)CSCc3ccc(C(C)C)cc3)CC2)cc1	/	?	/	9.3µM*	/
O=C(CSc1ccc(F)cc1)N1CCOCC1	0%	26%	-3	14%[0.00184 µM]	-3
CS(=O)(=O)N1CCN(c2ccnc3cc(Cl)ccc23)CC1	0%	?	-5	3%[5.75 µM]	-7
FC(F)(F)C(F)(F)C(F)(F)C(F)(F)C(F)(F)C(F)(F)C(F)(F)C(F)(F)Br	/	-9%	/	-10%	/
Cc1ccc(/C=N/NC(=O)c2ccoc2C)s1	14µM*	70%	70*	92%	+
O=c1c2sccc2nc(SCc2cc(=O)n3cc(Cl)ccc3n2)n1Cc1ccccn1	-3%	8%	41*	186%	82*
CCc1ccc(C(=O)COC(=O)c2ccccc2OC)cc1	?	-24%	43*	75%	133*
COc1cc(/C=N/NC(=O)Nc2cccc3nsnc23)cc(OC)c1OC	-3%	312%	-2	?	17
CCOC(=O)NN1C(=O)c2ccccc2NC1c1ccccn1 (centres undefined)	1%	10µM*	10	8%	-4
COc1ccc(-c2ccc(SCC(=O)N3CCCC3)nn2)cc1OC	-1%	/	3	/	11
CC(C)C[C@H](NC(=O)c1[nH]cnc1C(=O)N[C@H](C)c1ccccc1)C(=O)OCc1ccccc1	10%	?	-1	?	-8
O=C(NCCc1ccccc1)c1ccccc1[N+](=O)[O-]	-15%	?	22*	43%	44*
CCN(CC)CCOc1cc2c(nn1)Oc1ccccc1N2C	-2%	3.3µM*	2	13%	4
Cc1ccccc1S(=O)(=O)c1c(C)cc(-c2ccccc2)[nH]c1=O	-6%	?	0	0%	-7
SMILES	LmPK inhibitor	Pf growth 96h	Cycloheximide cs	Pf growth 48h	Shiga toxin inh
O=C1CCC[C@@H]2[C@H]3CCC[N+]4([O-])CCC[C@@H](CN12)[C@@H]34 (some centres undefined)	-4%	?	-2	-2%	2
CCOn1c(=O)c(-c2ccc(Br)cc2)[n+]([O-])c2ccccc21	3%	30%	9	22%	22
O=C(O)C1C2CCC(O2)C1C(=O)Nc1ccc(F)c(Cl)c1 (centres undefined)	-8%	12µM*	-3	9%	-5
CC(=O)NCCCC(=O)NN1C(=S)N(Cc2ccccc2)C(=O)C1CC(=O)Nc1cccc(C)c1 (centres undefined)	-1%	6%	-1	-24%	-2
CC(C)(C)c1ccc(C(CC(=O)O)NC(=O)Cc2ccccc2)cc1 (centres undefined)	6%	-17%	-4	18%	-6
Cc1ccccc1-n1c(SC2CCOC2=O)nnc1-c1ccncc1 (centres undefined)	2%	34%	11	33%	8
N#Cc1c(N)n(CCOC(=O)c2cccc(Br)c2)c2nc3ccccc3nc12	-2%	?	1	-8%	-10
CN(C)/C=C(/C#N)C(=O)c1cccc(Oc2ccc(C(C)(C)C)cc2)c1	5%	-27%	-3	/	-20
CCOC(=O)N1CCN(C(=O)C2CCC(=O)N(Cc3cccc(C(F)(F)F)c3)C2)CC1 (centres undefined)	-6%	?	-2	?	-7
CC(=O)N1N=C(c2cccc([N+](=O)[O-])c2)OC1c1cccc(Br)c1 (centres undefined)	11%	?	6	?	-11
Cc1cccc(NC(=S)N/N=C/C(C)c2ccccc2)c1C (centres undefined)	2%	?	11	?	-5
N#Cc1c(NC(=S)NC(=O)c2ccccc2)sc2c1CCCC2	2%	?	34*	35%	35*
CCCCCCCNC1=CC(=O)CC(c2ccco2)C1 (centres undefined)	2%	10µM*	19*	2.3µM*	13
CCN(CC(=O)NCc1ccc(F)cc1)C(=O)/C=C/c1ccc(S(=O)(=O)N(CC)CC)cc1	3%	-28%	-1	?	-8
NC(N)=N/N=C/c1ccc(N(c2ccccc2)c2ccccc2)cc1	10%	2.1µM*	-12	2.3µM*	-16
CC(=O)c1ccc(NC(=O)CCc2ccc(C)o2)cc1	4%	51%	13*	74%	16
O=C1C2CCCN2C(=O)N1CCCCN1CCN(c2ccc(F)cc2)CC1 (centres undefined)	-5%	11%	-1	1%	4
Cc1cccc(OCCSc2nncn2C)c1	4%	-8%	33*	65%	35
CCOCCCNC(=S)N1C2CCC1CC(NC(=O)NC13CC4CC(CC(C4)C1)C3)C2 (centres undefined)	4%	3.7µM*	-2	4.7µM*	-8
Cc1ccc(OCCNC(=O)c2ccc3c(c2)OCO3)cc1	-1%	29%	42*	?	66*
Cc1cc2oc(=O)cc(-c3ccccc3)c2c(C)c1-c1ccc(CO)cc1	/	/	5	/	i
Cc1cccc(C(=O)NC2CCN(CC(=O)Nc3ccccc3Cl)CC2)c1	5%	109%	-1	1%	-7
CN(C)S(=O)(=O)c1ccc(NC(=O)Cc2ccc(S(=O)(=O)N3CCOCC3)s2)cc1	-2%	9.3µM*	4	?	-11
CN(CCc1ccccn1)C(=S)NC(=O)c1ccco1	-5%	?	-3	5%	-19
Cc1cccc(N2C(=O)NC(=O)/C(=C\C=C\c3ccco3)C2=O)c1	12%	34%	20*	6%	42
COc1ccccc1C(=O)CSc1ccccn1	-13%	95%	27*	89%	94*
CS(=O)(=O)c1ccc(C(=O)OCc2nnc(-c3ccc(Cl)cc3)o2)cc1[N+](=O)[O-]	7%	-2%	19	21%	34
CS(=O)(=O)N1N=C(c2cccs2)CC1c1ccccc1F (centres undefined)	5%	-29%	-2	10%	12
CC(C)(C)Nc1nc(NCc2cccnc2)nc(N2CCOCC2)n1	3%	?	-3	5.2µM*	-6

Screens: PubChem, National Center for Advancing Translational Sciences (NCATS)
